Read-out in experiment [1]: Monocyte Chemoattractant Protein-1 (MCP1), CCL2 (gene 6347)
Briefly: BSK_SAg_MCP1: BioMAP Diversity Plus: SAg Assay for Monocyte Chemoattractant Protein-1 (MCP1) Biomarker Activity (AID 2283090). The following applies: primary human HUVEC with PBMC; actives raise or lower the signal. The method in brief: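 MCP-1 levels in the endothelial–PBMC SAg co-culture were quantified by ELISA at 24 h post-dosing; both increases and decreases versus DMSO scored. Cytotoxicity monitored by SRB total protein in parallel cultures.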

Read-out in experiment [2]: E-selectin (Homo sapiens) (UniProt P16581)
The experiment can be described thus: BSK_SAg_Eselectin: BioMAP Diversity Plus: SAg Assay for Eselectin Biomarker Activity (AID 2283091). The following applies: primary human HUVEC with PBMC; actives raise or lower the signal. The method in brief:
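Endpoint values derive from bidirectional fitting relative to DMSO, using ELISA-measured E-selectin in a human vascular co-culture (umbilical vein endothelium plus PBMC) sampled 24 h after dosing.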

Read-out in experiment [3]: Monokine induced gamma interferon (MIG), CXCL9 (gene 4283)
The experiment can be described thus: BSK_SAg_MIG: BioMAP Diversity Plus: SAg Assay for Monokine induced gamma interferon (MIG) Biomarker Activity (AID 2283092). The settings on record: primary human HUVEC with PBMC; actives raise or lower the signal. The method in brief: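 Endothelial cells and PBMC were co-cultured, exposed to test chemicals, and sampled 24 h later. MIG was measured by ELISA, and responses were fitted in both directions relative to DMSO.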

A short description of experiment [4]: BSK_SAg_PBMCCytotoxicity: PBMC Cytotoxicity Assessment in the BioMAP Diversity Plus: SAg Assay (AID 2283093).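 Also: PBMC viability measured as Alamar Blue reduction fluorescence at 546/580 nm; fitted both ways against DMSO so a hit may be loss or gain of signal.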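 As to AC50: PBMC superantigen activated with SEB plus TSST-1 one hour after compound addition.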 The following applies: primary human HUVEC with PBMC. The method in brief:
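HUVEC/PBMC co-culture; PBMC exposed to chemical 1 h before SEB and TSST-1 activation (20 ng/mL each), incubated 90 h, then Alamar Blue 6 h, fluorescence 546/580 nm. Bidirectional fit versus DMSO baseline.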

Experiment [5] in a line: BSK_SAg_Proliferation: Cell Proliferation Assessment in the BioMAP Diversity Plus: SAg Assay (AID 2283095).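 Also: relative cell number as total protein by SRB absorbance in sub-confluent culture.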 The settings on record: primary human HUVEC with PBMC. The method in brief:
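Human umbilical vein endothelial cells co-cultured with peripheral blood mononuclear cells; total protein measured by sulforhodamine B staining (0.1% SRB after 10% TCA fixation), absorbance at 560 nm, at 96 h. Bidirectional fit against DMSO baseline.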

Experiment [6] can be described thus: BSK_SAg_SRB: Viability Assessment in the BioMAP Diversity Plus: SAg Assay (AID 2283096).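 Also: cells read one day after compound addition; hits may be either gain or loss of signal compared with DMSO.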 The following applies: primary human HUVEC with PBMC. The method in brief:
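Human umbilical vein endothelial cells co-cultured with PBMC, read 24 h after compound dosing. Total protein measured by sulforhodamine B staining (0.1% SRB after 10% TCA fixation, absorbance 560 nm); bidirectional fit versus DMSO baseline.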

Read-out in experiment [7]: Interleukin-8 (IL8), CXCL8 (gene 3576)
The experiment can be described thus: BSK_SAg_IL8: BioMAP Diversity Plus: SAg Assay for Interleukin-8 (IL8) Biomarker Activity (AID 2283094). The following applies: primary human HUVEC with PBMC; actives raise or lower the signal. The method in brief: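 Human umbilical vein endothelial cells co-cultured with peripheral blood mononuclear cells; IL-8 measured by ELISA 24 h after chemical dosing. Bidirectional concentration-response fitting used DMSO as negative control and activity baseline.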

Experiment [8] has as its target human CYP1A1, CYP1A1 (gene 1543) (UniProt P04798). The experiment can be described thus: NVS_ADME_hCYP1A1: NovaScreen (NVS) CYP450-related Enzyme Activity (ADME) Assay for human CYP1A1 (AID 2283100; active = hit-call score of the fitted dose curve at least 0.9, where 1 is the maximum). The method in brief: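 Inhibition of recombinant CYP1A1 turnover was assessed fluorometrically in a biochemical format 1 h after compound exposure. Testing began at 10 uM in duplicate and progressed to concentration series reaching 20 uM, with on-plate positive and negative controls.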

Experiment [9] concerns the target human CYP2C9, CYP2C9 (gene 1559) (UniProt P11712). Briefly: NVS_ADME_hCYP2C9: NovaScreen (NVS) CYP450-related Enzyme Activity (ADME) Assay for human CYP2C9 (AID 2283108; active = hit-call score of the fitted dose curve at least 0.9, where 1 is the maximum). The method in brief: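 Recombinant human CYP2C9 expressed in SF9 cells, fluorogenic substrate, fluorescence read 0.75 h after dosing. Chemicals first run in duplicate at 10 uM, with actives followed in concentration series; loss of signal versus acetonitrile baseline.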

Experiment [10] has as its target Cytochrome P450 2C19 (Homo sapiens) (UniProt P33261). Briefly: NVS_ADME_hCYP2C19: NovaScreen (NVS) CYP450-related Enzyme Activity (ADME) Assay for human CYP2C19 (AID 2283113; active = hit-call score of the fitted dose curve at least 0.9, where 1 is the maximum;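 as to AC50: potency for inhibition seen as loss of fluorescent signal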). The method in brief: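 Biochemical CYP2C19 inhibition screen: insect-cell recombinant protein plus fluorescent substrate, 1 h, fluorescence intensity. Acetonitrile defined baseline activity. Single 10 uM concentration in duplicate, with concentration-response follow-up for actives.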

Experiment [11] has as its target human CYP2A6, CYP2A6 (gene 1548) (UniProt P11509). Briefly: NVS_ADME_hCYP2A6: NovaScreen (NVS) CYP450-related Enzyme Activity (ADME) Assay for human CYP2A6 (AID 2283099; active = hit-call score of the fitted dose curve at least 0.9, where 1 is the maximum). The method in brief:
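Loss of fluorescence signal relative to acetonitrile vehicle reported CYP2A6 inhibition in a cell-free system using insect-cell-derived enzyme. Readings were taken at 0.5 h; top concentration in follow-up dose series was 20 uM.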

Experiment [12] concerns the target human CYP1A2, CYP1A2 (gene 1544) (UniProt P05177). Briefly: NVS_ADME_hCYP1A2: NovaScreen (NVS) CYP450-related Enzyme Activity (ADME) Assay for human CYP1A2 (AID 2283102; active = hit-call score of the fitted dose curve at least 0.9, where 1 is the maximum;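 also: potency for inhibition since loss of fluorescence marks reduced CYP1A2 activity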). The method in brief: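 Inhibition scored as decrease in fluorescent product versus acetonitrile negative control. Enzyme: insect-cell recombinant human CYP1A2, substrate-specific, cell-free. Reading at 0.5 h; 10 uM duplicate initial screen with positive and negative controls on every plate.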

The target of experiment [13] is Cytochrome P450 3A4 (Homo sapiens) (UniProt P08684). Briefly: NVS_ADME_hCYP3A4: NovaScreen (NVS) CYP450-related Enzyme Activity (ADME) Assay for human CYP3A4 (AID 2283110; active = hit-call score of the fitted dose curve at least 0.9, where 1 is the maximum). The method in brief:
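Cell-free recombinant enzyme expressed in insect cells; fluorescent substrate turnover read after 0.33 h, acetonitrile as negative control. Primary screen in duplicate at 10 uM, actives then tested in concentration series.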

Experiment [14] concerns the target rat CYP1A2, Cyp1a2 (gene 24297) (UniProt P04799). The experiment can be described thus: NVS_ADME_rCYP1A2: NovaScreen (NVS) CYP450-related Enzyme Activity (ADME) Assay for rat CYP1A2 (AID 2283115; active = hit-call score of the fitted dose curve at least 0.9, where 1 is the maximum). The method in brief: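 Cell-free recombinant rat enzyme with fluorogenic substrate, read by fluorescence intensity 1 hour after dosing. Loss of signal versus acetonitrile negative control; primary screen at 10 uM in duplicate, actives followed in concentration series.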

Experiment [15] concerns the target human CYP2B6, CYP2B6 (gene 1555) (UniProt P20813). The experiment can be described thus: NVS_ADME_hCYP2B6: NovaScreen (NVS) CYP450-related Enzyme Activity (ADME) Assay for human CYP2B6 (AID 2283101; active = hit-call score of the fitted dose curve at least 0.9, where 1 is the maximum). The method in brief: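 Cell-free recombinant enzyme assay with a fluorogenic substrate; fluorescence intensity read 1 hour after dosing. Loss of signal relative to acetonitrile negative control indicates inhibition. Primary screen run in duplicate at 10 uM, actives then tested in concentration series.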

Records with an inconclusive call do not appear. Activity calls are given as the source filed them. The calls were made as follows, unless noted: active = hit-call score of the fitted dose curve at least 0.9, where 1 is the maximum; inactive = score below 0.9.

A word on the AC50: it is the concentration giving half of the maximal activity seen.

E-selectin (Homo sapiens), sequence (P16581 whole entry, looked up): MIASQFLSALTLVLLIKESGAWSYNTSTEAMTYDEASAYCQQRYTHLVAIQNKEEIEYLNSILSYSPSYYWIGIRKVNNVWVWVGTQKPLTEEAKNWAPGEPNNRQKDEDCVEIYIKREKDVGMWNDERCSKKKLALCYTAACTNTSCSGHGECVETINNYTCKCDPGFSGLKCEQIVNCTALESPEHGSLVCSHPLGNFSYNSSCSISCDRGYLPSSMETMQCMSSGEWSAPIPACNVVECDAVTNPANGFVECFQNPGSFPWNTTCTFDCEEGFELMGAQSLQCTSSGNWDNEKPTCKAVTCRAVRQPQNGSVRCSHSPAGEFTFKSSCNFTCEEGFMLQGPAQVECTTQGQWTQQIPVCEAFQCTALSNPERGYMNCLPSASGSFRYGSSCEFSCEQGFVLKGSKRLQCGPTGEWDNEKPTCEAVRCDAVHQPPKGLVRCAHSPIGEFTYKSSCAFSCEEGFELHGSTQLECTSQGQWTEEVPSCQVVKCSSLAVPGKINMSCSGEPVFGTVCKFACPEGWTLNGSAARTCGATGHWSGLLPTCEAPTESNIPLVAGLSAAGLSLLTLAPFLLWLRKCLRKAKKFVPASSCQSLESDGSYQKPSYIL
human CYP2A6, CYP2A6 (gene 1548), sequence (P11509 whole entry, looked up): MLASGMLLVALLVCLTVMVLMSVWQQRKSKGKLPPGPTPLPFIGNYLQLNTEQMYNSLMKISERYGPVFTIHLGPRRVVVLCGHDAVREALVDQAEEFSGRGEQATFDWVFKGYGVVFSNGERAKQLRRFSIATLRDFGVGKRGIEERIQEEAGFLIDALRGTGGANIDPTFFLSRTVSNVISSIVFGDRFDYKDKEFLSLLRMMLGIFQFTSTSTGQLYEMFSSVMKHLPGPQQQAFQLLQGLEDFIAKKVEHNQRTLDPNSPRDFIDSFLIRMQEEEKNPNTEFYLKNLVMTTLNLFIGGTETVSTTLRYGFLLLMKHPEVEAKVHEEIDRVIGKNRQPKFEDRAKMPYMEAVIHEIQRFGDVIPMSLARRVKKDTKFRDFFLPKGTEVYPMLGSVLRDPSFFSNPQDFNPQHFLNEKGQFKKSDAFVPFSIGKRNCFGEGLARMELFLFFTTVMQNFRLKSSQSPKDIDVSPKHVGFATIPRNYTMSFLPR
rat CYP1A2, Cyp1a2 (gene 24297), sequence (P04799 whole entry, looked up): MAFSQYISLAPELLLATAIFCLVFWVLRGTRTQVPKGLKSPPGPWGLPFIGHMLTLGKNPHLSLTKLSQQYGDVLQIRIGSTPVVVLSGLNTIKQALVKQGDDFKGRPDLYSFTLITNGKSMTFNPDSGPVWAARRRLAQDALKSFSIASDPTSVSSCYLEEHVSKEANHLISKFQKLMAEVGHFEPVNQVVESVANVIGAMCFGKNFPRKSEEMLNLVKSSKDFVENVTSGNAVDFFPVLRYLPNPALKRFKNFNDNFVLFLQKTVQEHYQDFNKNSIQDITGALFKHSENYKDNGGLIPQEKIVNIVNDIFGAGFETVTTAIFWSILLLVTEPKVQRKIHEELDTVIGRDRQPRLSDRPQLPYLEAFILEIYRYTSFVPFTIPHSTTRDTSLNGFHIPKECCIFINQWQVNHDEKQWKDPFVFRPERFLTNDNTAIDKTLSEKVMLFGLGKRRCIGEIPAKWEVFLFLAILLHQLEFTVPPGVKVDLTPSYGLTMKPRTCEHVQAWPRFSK
human CYP1A1, CYP1A1 (gene 1543), sequence (P04798 whole entry, looked up): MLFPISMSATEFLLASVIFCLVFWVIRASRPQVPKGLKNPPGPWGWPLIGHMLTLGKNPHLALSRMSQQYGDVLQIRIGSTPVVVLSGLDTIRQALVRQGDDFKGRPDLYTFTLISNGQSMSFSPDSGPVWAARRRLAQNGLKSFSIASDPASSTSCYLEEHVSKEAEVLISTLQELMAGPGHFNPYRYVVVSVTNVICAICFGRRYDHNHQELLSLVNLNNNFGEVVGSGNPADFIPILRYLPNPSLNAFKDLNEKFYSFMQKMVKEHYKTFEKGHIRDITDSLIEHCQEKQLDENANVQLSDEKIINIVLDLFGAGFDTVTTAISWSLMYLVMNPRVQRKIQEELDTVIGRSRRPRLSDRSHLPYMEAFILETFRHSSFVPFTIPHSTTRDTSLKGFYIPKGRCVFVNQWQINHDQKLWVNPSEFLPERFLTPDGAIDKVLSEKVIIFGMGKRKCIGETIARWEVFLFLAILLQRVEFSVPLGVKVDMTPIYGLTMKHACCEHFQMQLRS
human CYP2B6, CYP2B6 (gene 1555), sequence (P20813 whole entry, looked up): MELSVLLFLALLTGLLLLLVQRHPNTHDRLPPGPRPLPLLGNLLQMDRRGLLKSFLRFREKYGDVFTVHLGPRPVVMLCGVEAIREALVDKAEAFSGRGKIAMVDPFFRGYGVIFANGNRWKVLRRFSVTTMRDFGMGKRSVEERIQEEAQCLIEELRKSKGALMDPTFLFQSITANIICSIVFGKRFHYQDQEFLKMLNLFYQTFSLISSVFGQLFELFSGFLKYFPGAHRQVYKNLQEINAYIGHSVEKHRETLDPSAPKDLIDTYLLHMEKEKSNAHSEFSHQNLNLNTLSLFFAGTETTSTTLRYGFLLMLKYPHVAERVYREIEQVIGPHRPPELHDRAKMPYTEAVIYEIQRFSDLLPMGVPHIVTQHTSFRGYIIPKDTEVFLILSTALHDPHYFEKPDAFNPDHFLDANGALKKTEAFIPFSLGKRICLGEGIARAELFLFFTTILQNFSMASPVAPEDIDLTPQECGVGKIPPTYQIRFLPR
human CYP1A2, CYP1A2 (gene 1544), sequence (P05177 whole entry, looked up): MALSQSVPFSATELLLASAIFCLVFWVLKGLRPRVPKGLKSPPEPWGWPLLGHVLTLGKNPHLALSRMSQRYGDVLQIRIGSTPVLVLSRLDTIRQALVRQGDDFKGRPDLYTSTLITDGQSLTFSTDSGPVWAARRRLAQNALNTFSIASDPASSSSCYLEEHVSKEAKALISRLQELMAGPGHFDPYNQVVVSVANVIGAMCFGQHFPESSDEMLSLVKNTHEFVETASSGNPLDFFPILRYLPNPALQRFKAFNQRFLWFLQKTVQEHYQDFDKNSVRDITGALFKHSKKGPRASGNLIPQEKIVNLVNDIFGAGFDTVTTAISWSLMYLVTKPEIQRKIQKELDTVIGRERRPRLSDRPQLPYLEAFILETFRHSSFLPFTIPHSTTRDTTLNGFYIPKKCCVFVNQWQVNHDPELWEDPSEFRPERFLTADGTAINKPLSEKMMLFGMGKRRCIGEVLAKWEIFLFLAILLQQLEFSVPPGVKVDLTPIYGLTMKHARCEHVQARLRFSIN
human CYP2C9, CYP2C9 (gene 1559), sequence (P11712 whole entry, looked up): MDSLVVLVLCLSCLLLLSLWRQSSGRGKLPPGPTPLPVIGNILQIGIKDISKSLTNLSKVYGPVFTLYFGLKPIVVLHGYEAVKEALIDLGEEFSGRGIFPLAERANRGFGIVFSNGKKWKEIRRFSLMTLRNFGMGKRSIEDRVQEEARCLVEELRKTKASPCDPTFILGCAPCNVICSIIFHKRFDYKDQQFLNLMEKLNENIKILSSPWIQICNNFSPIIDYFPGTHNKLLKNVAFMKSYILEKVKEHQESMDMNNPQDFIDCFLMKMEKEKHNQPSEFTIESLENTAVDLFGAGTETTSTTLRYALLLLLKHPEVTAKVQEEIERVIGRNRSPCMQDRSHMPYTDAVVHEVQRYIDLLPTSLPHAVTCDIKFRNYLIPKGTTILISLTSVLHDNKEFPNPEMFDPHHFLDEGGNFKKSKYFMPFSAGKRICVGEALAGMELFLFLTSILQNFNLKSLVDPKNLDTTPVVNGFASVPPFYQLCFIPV
Cytochrome P450 3A4 (Homo sapiens), sequence (P08684 whole entry, looked up): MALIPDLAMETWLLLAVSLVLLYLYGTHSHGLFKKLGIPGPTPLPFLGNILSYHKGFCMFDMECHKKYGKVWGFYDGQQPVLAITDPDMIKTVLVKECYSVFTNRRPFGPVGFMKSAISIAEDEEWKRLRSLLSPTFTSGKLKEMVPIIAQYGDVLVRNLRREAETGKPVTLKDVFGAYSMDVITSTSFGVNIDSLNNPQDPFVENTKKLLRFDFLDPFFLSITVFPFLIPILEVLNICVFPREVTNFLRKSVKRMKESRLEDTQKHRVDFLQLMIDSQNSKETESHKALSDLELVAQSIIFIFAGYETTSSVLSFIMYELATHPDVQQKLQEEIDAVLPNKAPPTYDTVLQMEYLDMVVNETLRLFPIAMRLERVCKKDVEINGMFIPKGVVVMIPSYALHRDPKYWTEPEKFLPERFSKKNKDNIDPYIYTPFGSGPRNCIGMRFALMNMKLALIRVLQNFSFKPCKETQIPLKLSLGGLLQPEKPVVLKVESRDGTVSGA

In the case of `O=[N+]([O-])c1ccc(Cl)c(Cl)c1`, the outcome in experiment [1], in experiment [2], in experiment [3], in [4], in experiment [5] and in experiment [6] was inactive.

As for `CCCCN(CCCC)SN(C)C(=O)Oc1cccc2c1OC(C)(C)C2`, the half-maximal activity concentration (AC50) in [1] is 37 µM (active); in experiment [2], 32.6 µM (active); in [3] it was 32.1 µM (active); in experiment [4] it was 25 µM (active); in experiment [7], 33 µM (active); in experiment [5], 9.37 µM (active). Also, the AC50 in experiment [6] is 24 µM (active); in [9], 16.8 µM (active). In addition, the outcome in experiment [8] and in experiment [10] was inactive.

With `Cc1cccc(N)c1`, the outcome in experiment [1], in experiment [2], in experiment [3], in experiment [4], in experiment [7] and in experiment [5] was inactive. Further, the result in experiment [6] was inactive.

For `CN(C)C(=O)Cl`, the result in [1], in [2], in [3], in experiment [4], in experiment [7] and in experiment [5] was inactive. Moreover, the outcome in experiment [6] and in [11] was inactive.

`O=C(O)C(Cl)Cl`: the result in experiment [1], in experiment [2], in experiment [3], in experiment [4], in experiment [7] and in [5] was inactive. Further, in experiment [6], the result was inactive.

For the molecule `CCN(CC)c1ccccc1`, the outcome in experiment [1], in [2], in experiment [3], in experiment [4], in [7] and in [5] was inactive. Besides, in [6], the outcome was inactive.

As to `O=P(Oc1ccccc1)(Oc1ccccc1)Oc1ccccc1`, the concentration at half-maximal activity (AC50) in [1] is 29 µM (active); in [2] it was 33.7 µM (active); in experiment [3] it was 31.3 µM (active); in experiment [7], 30.2 µM (active); in experiment [5] it was 32.2 µM (active); in [6], 29.3 µM (active). The values for the AC50 in experiment [12] and in experiment [10] were 5.67 µM (active) and 0.872 µM (active), respectively. Further, the result in experiment [4] was inactive.

Consider `OCC(F)(F)OC(F)(F)C(F)(F)OC(F)(F)CO`, for which the result in [1], in experiment [2], in [3], in [4], in experiment [7] and in experiment [5] was inactive. In addition, the result in experiment [6] was inactive.

`c1nc[nH]n1`: the outcome in [1], in experiment [2], in experiment [3], in experiment [4], in experiment [7] and in experiment [5] was inactive. The outcome in [6] was inactive.

On to `CCCCc1ccccc1`, for which the outcome in experiment [1], in experiment [2], in experiment [4], in experiment [7], in [5] and in experiment [6] was inactive.

For the molecule `CCOC(=O)c1ccccc1C(=O)OCC`, the result in [1], in experiment [2], in experiment [3], in experiment [4], in experiment [5] and in [6] was inactive. Moreover, the molecule was classed as inactive in experiment [13].

Turning to `CCCCOCCOP(=O)(OCCOCCCC)OCCOCCCC`, the outcome in experiment [1], in [2], in experiment [3], in experiment [4], in [5] and in [6] was inactive. In experiment [10], the molecule was called inactive.

As to `N#Cc1c(-c2ccc(Cl)cc2)[nH]c(C(F)(F)F)c1Br`, the AC50 in experiment [1] is 1.53 µM (active); in experiment [2], 0.267 µM (active); in [4], 5.4 µM (active); in experiment [7], 0.178 µM (active); in experiment [5], 1.86 µM (active); in experiment [6], 4.34 µM (active).

For the molecule `O=S(=O)(F)C(F)(F)C(F)(F)C(F)(F)C(F)(F)C(F)(F)C(F)(F)C(F)(F)C(F)(F)F`, the result in [1], in experiment [2], in experiment [3], in experiment [4], in [5] and in experiment [6] was inactive.

In the case of `CCNc1nc(Cl)nc(NC(C)(C)C)n1`, the results for the AC50 in experiment [1] and in experiment [10] were 6.26 µM (active) and 6.82 µM (active), respectively. Moreover, the outcome in [2], in experiment [3], in [4], in experiment [5] and in [6] was inactive.

For `CCCCN(CCCC)N=O`, the outcome in experiment [1], in experiment [2], in experiment [3], in [4], in [5] and in experiment [6] was inactive.

As for `CCOP(=S)(OCC)SCSc1ccc(Cl)cc1`, the half-maximal activity concentration (AC50) is 20 µM (active) in [1]; 20 µM (active) in experiment [2]; 13 µM (active) in experiment [4]; 20 µM (active) in experiment [7]; 14.2 µM (active) in experiment [5]. Also, the result in experiment [6] was inactive.

For `CC(Cl)CN(C)C` (stereo unspecified), the AC50 in experiment [1] was 0.0162 µM (active); in [2], 20 µM (active); in experiment [5] it was 20 µM (active). Moreover, the outcome in experiment [4], in experiment [7] and in experiment [6] was inactive.

On to `O=P(OCC(Br)CBr)(OCC(Br)CBr)OCC(Br)CBr` (stereo unspecified), for which the result in experiment [1], in experiment [2], in [3], in experiment [4], in experiment [5] and in experiment [6] was inactive. Moreover, the molecule was called inactive in [14]. Besides, the concentration at half-maximal activity (AC50) in [10] is 4.35 µM (active).

For `CCC(C)(C)c1ccc(O)cc1`, the outcome in experiment [1], in experiment [2], in [3], in experiment [4], in experiment [5] and in experiment [6] was inactive. The outcome in experiment [11] was inactive. In experiment [15], the AC50 was 10 µM (active).
